Reference: PubChem BioAssay (Tox21)
Results filed as inconclusive are left out. Entries that show only a call come without a potency. Unmarked numbers belong to inactive results. Activity calls are given as the source filed them. Calls follow the shape of the full dose curve.

These compounds were tested against Retinoic acid receptor RXR-alpha (Homo sapiens) (UniProt P19793) (assay: qHTS assay to identify small molecule agonists of the RXR signaling pathway (AID 1159527; also: nearly all actives have a fitted effect of over 35% in size)). Settings: HEK293T RXRa-UAS-bla, beta-lactamase ratio, 16 h; series mostly up to 76.8 µM.
Chain of Retinoic acid receptor RXR-alpha (Homo sapiens) (P19793 whole entry, looked up): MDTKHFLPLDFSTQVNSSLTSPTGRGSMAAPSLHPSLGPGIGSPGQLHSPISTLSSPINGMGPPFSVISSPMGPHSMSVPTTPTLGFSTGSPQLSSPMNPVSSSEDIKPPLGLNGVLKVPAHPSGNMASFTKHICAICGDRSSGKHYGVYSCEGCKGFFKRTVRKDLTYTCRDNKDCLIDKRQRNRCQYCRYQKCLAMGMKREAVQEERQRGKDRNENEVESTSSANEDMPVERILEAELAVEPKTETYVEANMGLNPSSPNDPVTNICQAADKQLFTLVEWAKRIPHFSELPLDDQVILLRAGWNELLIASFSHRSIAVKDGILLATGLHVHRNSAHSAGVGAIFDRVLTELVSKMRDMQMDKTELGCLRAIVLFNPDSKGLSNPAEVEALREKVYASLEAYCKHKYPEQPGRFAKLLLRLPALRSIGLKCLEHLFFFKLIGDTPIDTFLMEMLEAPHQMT
Source text: U.S. Tox21 Program National Center for Advancing Translational Sciences [NCATS] NIH Chemical Genomics Center [NCGC] U.S. Environmental Protection Agency [EPA] National Institutes of Environmental Health Sciences [NIEHS] National Toxicology Program [NTP] U.S. Food and Drug Administration [FDA] Tox21 Assay Overview: The Retinoid X receptor (RXR), a nuclear hormone receptor expressed in liver, spleen, placenta, epidermis, central nervous system. These receptors are able to form homo and heterodimers with other nuclear receptors and due to this heterodimerizing ability, RXR functions as master regulators producing diverse physiological effects. Three subtypes of RXR exist; alpha, beta and gamma. Retinoid X receptor alpha (RXR-alpha) has potential roles in metabolic signaling pathways, skin alopecia, dermal cysts, cardiac development, insulin sensitization etc. Therefore screening environmental chemicals on RXR-alpha signaling can be used for the studies focused on such therapeutic applications. For quantification of RXR-alpha ligands signaling, GeneBLAzer RXR alpha-UAS-bla HEK 293T (Life Technologies, Carlsbad, CA) cells containing a beta-lactamase reporter-gene under control of Retinoid X receptor-alpha response element were used to screen Tox21 10K library.
Tox21 Assay Protocol Summary: RXR-alpha HEK 293T cells were dispensed at 2,000 cells/6 uL of assay medium containing 2% charcoal-stripped FBS using a Multidrop Combi (ThermoFisher Scientific, Waltham, MA) dispenser. The assay was performed in black wall/clear-bottom 1536-well plates (Greiner Bio-One North America Inc. Monroe, NC). 9-cis retinoic acid was used as a positive control in the agonist mode screen. After the assay plates were incubated at 37 C and 5% CO2 for 5 hr, 23 nL of compounds dissolved in DMSO, positive controls or DMSO only were transferred to the assay plate by a Pintool station (Kalypsys, San Diego, CA). The assay plates were incubated at 37 C and 5% CO2 for 16 hr. One uL of LiveBLAzer B/G FRET substrate (Life Technologies) was added using a Flying Reagent Dispenser (Aurora Discovery, San Diego, CA) and the plates were incubated at room temperature for 2 hr. Fluorescence intensity (405 nm excitation, 460/530 nm emission) was measured using an Envision plate reader (PerkinElmer, Shelton, CT).

Structure (SMILES) | Potency | activation
CCN(Cc1cccc(S(=O)(=O)O)c1)c1ccc(C(=C2C=CC(=[N+](CC)Cc3cccc(S(=O)(=O)O)c3)C=C2)c2ccc(O)cc2S(=O)(=O)[O-])cc1 | inactive | 
CCCCCCCC(=O)OCCCCCC | inactive | 
Nc1nc2ccc(OC(F)(F)F)cc2s1 | inactive | 
BrC(Br)C(Br)Br | inactive | 
CN=C(N)NC(=O)Nc1c(C)cccc1C | inactive | 
CC[C@H]1OC(=O)[C@H](C)[C@@H](O[C@H]2C[C@@](C)(OC)[C@@H](O)[C@H](C)O2)[C@H](C)[C@@H](O[C@@H]2O[C@H](C)C[C@H](N(C)C)[C@H]2O)[C@](C)(O)C[C@@H](C)C(=O)[C@H](C)[C@@H](O)[C@]1(C)O | inactive | 
O=C1OC(=O)c2c(Br)c(Br)c(Br)c(Br)c21 | inactive | 
c1ccc(CNc2ncnc3c2ncn3C2CCCCO2)cc1 (stereo not given) | inactive | 
CCSC(=O)N(CC)CC | inactive | 
CC(C)OC(=O)c1ccccc1C(=O)OC(C)C | inactive | 
CC(C)Cc1ccc(CC(=O)O)cc1 | inactive | 
CCC(C)(C)C(=O)O | inactive | 
CCCCCCCCCCCCCOC(=O)CCSCCC(=O)OCCCCCCCCCCCCC |  | 4.41% [at 15.8 µM]
CC[C@H]1OC(=O)[C@H](C)[C@@H](O[C@H]2C[C@@](C)(OC)[C@@H](O)[C@H](C)O2)[C@H](C)[C@@H](O[C@@H]2O[C@H](C)C[C@H](N(C)C)[C@H]2O)[C@](C)(O)C[C@@H](C)/C(=N\OCOCCOC)[C@H](C)[C@@H](O)[C@]1(C)O | inactive | 
O=C(O)CO | inactive | 
CCCCCC | inactive | 
CNC1CCCN(c2c(F)cc3c(=O)c(C(=O)O)cn(C4CC4)c3c2OC)C1 (stereo not given) | inactive | 
CCOC(=O)Oc1ccc(CCNC(=O)[C@H](CCSC)NC(C)=O)cc1OC(=O)OCC | inactive | 
Cc1ccc(NC(=O)N(C)C)cc1NC(=O)N(C)C | inactive | 
C=CCOC(=O)COCCC(C)C | inactive | 

Structure (SMILES) | Potency | activation
Cc1ccc2c(c1[N+](=O)[O-])C(=O)c1ccccc1C2=O | inactive | 
O=S(=O)(Cl)c1c(Cl)cccc1Cl | inactive | 
COC(CC(C)CCCC(C)(C)O)OC (stereo not given) | inactive | 
Cc1ccc2c(c1)CCCN2 | inactive | 
CC(C)(C)S | inactive | 
CC(C)N(C)C | inactive | 
CC(C(=O)O)c1ccc(C(=O)c2cccs2)cc1 (stereo not given) | inactive | 
O=c1[nH]c2cc(C(F)(F)F)c(N3CCOCC3)cc2n(CP(=O)(O)O)c1=O | inactive | 
CCO[Si](C)(CCCOCC1CO1)OCC (stereo not given) | inactive | 
C1=CCC2CC=CC2C1 (stereo not given) | inactive | 
CC(C)(C)NCC(O)COc1cccc2c1C[C@H](O)[C@H](O)C2 (stereo not given in full) | inactive | 
Cc1ccc(Cl)cc1N | inactive | 
Cc1oc(=O)oc1COC(=O)[C@@H]1N2C(=O)[C@@H](NC(=O)[C@H](N)c3ccccc3)[C@H]2SC1(C)C | inactive | 
CCN(CC)C(=O)N1CCN(C)CC1 | inactive | 
O=c1[nH][nH]c(=O)c2cc([N+](=O)[O-])ccc12 | inactive | 
O=C1CC[C@@H](C(=O)O)N1 | inactive | 
O=C(c1ccccc1)c1ccc(O)cc1 | inactive | 
Oc1cccc2[nH]ccc12 | inactive | 
Nc1ccc(F)cc1 | inactive | 
CC1CCCC(=O)C1=O (stereo not given) | inactive | 
